Bioassay records (PubChem)
CHRM1 antagonist = human M1 muscarinic receptor antagonists, primary screen, CHO-K1 cells, Fluo-8 calcium fluorescence, 1536-well; CHO-K1 hM1, ACh EC80 antagonist; inhibition, % at 3 µM; 360,000 tested, 1.3% active; Muscarinic acetylcholine receptor M1 (Homo sapiens), P11229;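 active means percent inhibition above its own plate's cutoff, namely the mean of that plate's compound wells plus 3 SD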;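 further: peak over basal fluorescence ratio during 140 s after agonist addition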
Target sequence (P11229 whole entry, looked up): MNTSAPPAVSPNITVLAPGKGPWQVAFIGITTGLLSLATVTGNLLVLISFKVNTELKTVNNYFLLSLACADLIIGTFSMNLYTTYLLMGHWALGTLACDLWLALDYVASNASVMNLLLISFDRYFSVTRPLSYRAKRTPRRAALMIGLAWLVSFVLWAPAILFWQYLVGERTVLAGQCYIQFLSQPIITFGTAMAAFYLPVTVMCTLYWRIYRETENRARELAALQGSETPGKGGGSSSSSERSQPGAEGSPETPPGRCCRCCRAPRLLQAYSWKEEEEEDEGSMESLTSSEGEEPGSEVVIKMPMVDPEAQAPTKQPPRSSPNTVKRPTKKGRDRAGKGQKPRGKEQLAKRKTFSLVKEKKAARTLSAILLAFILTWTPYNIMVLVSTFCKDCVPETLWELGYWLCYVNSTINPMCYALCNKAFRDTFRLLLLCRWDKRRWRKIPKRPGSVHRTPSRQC
M1 ag = human M1 muscarinic receptor agonists, primary screen, Fluo-8 calcium fluorescence, CHO-K1 cells, HTS; Muscarinic acetylcholine receptor M1 (Homo sapiens), P11229; CHO-K1 hM1, agonist mode; 0% DMSO, 100% acetylcholine EC100; activation, % at 3 µM; 360,000 tested, 0.33% active; AID 588814, 2011;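 active means activation above the run's mean compound activation plus 3 SD, cut at about 16% in these data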;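 further: peak over basal fluorescence ratio within a 140 s kinetic read after compound addition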
CHO-K1 Ca antag = counter-screen for M1 antagonists: effect in parental CHO-K1 cells. ATP-induced calcium, Fluo-8 fluorescence. inhibition, % at 3 µM. 360,000 tested, 0.6% active;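 active means inhibition above a per-plate cutoff, the plate's mean sample inhibition plus 3 SD, cut at about 24% in these data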
CHO-K1 Ca PAM = nonselective calcium activators in parental CHO-K1 cells, primary screen, counter-screen for M1 PAM project, cell-based, Fluo-8 calcium fluorescence, full deck, 1536-well. ATP EC20; 0% at ATP EC20, 100% at ATP max. activation, % at 3 µM. 360,000 tested, 0.02% active;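 active means activation above the run cutoff, the mean activation of all test compounds plus 3 SD, cut at about 40% in these data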;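 further: peak over basal fluorescence ratio in a 140 s read after ATP addition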
CHO-K1 Ca ag = counter-screen for M1 agonists: effect in parental CHO-K1 cells; activation, % at 3 µM; 360,000 tested, 0.48% active; Fluo-8 calcium fluorescence; scaled to maximal ATP response, vehicle zero; in the data active means activation above about 15%;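 further: untransfected CHO-K1 host cells lacking M1 receptor as counterscreen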
M1 PAM = human M1 muscarinic receptor positive allosteric modulators, primary screen, CHO-K1 cells, Fluo-8 calcium fluorescence, 1536-well; Muscarinic acetylcholine receptor M1 (Homo sapiens), P11229; CHO-K1 hM1, ACh EC20; 0% = ACh EC20, 100% = maximal ACh; activation, % at 3 µM; 360,000 tested, 0.088% active; in the data active means activation above about 19%, passing the limit was not always enough
Numbers stand for hits; – = inactive; · = no result given. An excerpt weighted towards active compounds, which were near 2.4% of everything screened.

SMILES	CHRM1 antagonist	M1 ag	CHO-K1 Ca antag	CHO-K1 Ca PAM	CHO-K1 Ca ag	M1 PAM
COc1ccc(-n2c(SCc3ccc([N+](=O)[O-])cc3)nnc2-c2ccccc2)cc1	–	–	–	–	16	–
COc1cc(C2NC(=O)NC(C)=C2C(=O)OCC2CCCCC2)ccc1O (centres undefined)	–	–	–	–	20.5	–
COc1ccc(CN(C)S(=O)(=O)c2nnc(NC(=O)c3cccc(F)c3)s2)cc1	–	–	24	–	–	–
COC(=O)c1ccc(C(=O)N(C)C2CCCN(Cc3ccccc3F)C2)cc1 (centres undefined)	–	–	–	–	–	–
COc1ccc(C(=O)NNC(=S)NC(=O)c2cccnc2)cc1	–	–	–	–	–	–
O=C(Nc1ccccc1C(=O)Nc1nnc(C(F)(F)F)s1)c1ccccc1	–	–	26	–	–	–
COc1ccc(Cc2nc3ccccc3[nH]2)cc1OC	–	–	47	–	–	–
CN(CC(=O)Nc1ccccc1F)CC(=O)Nc1ccc(F)c(F)c1F	–	–	–	–	–	–
Cc1cccc(/C(N)=N/OC(=O)CCc2ccccc2)c1	31	–	–	–	–	–
O=S(=O)(NC1CCCCC1N1CCCCC1)c1ccccc1 (centres undefined)	–	–	–	–	–	–
CC(C)C[C@@H]1CN=C(N)N1C[C@@H]1CCCN1C[C@H](C)N1C[C@@H](Cc2ccccc2)N(CCc2ccc(Cl)c(Cl)c2)C1=N	–	–	–	–	–	–
CSCCC(NC(=O)c1cccc([N+](=O)[O-])c1)C(=O)O (centres undefined)	–	–	–	–	–	–
CCC(=O)Nc1cc2c(cc1Cl)-c1ccccc1C2	–	–	–	–	–	–
Cc1ccc(S(=O)(=O)N(C)CC(=O)OCC(=O)c2c(N)n(C)c(=O)n(C)c2=O)cc1	–	–	–	–	–	–
Cc1ccc2c(c1)N(CC(=O)Nc1ccccc1F)C(=O)C(C)O2 (centres undefined)	–	–	–	–	–	–
CC12CCC(=O)N1C(C(=O)Nc1cccc(F)c1)CS2 (centres undefined)	–	–	–	–	–	–
CC1(O)c2ccccc2C(=O)N1CCc1ccccc1F (centres undefined)	–	–	–	–	–	–
CCOC(=O)c1c(C)[nH]c(C(=O)OCC(=O)Nc2ccc(Cl)cn2)c1C	–	–	–	–	–	–
O=C(NCC1CCN(Cc2ccccc2F)CC1)C1CCCN(c2ncnc3c2nc2n3CCCCC2)C1 (centres undefined)	90.6	–	–	–	–	–
C[C@@H]1CN([C@H](C)CO)C(=O)CCCn2cc(nn2)CO[C@H]1CN(C)C(=O)Nc1cccc(C(F)(F)F)c1	–	–	–	–	–	–
COc1ccc(S(=O)(=O)N2CCc3ccccc32)cc1C(=O)N(CC(C)C)C1CCS(=O)(=O)C1 (centres undefined)	–	–	–	–	–	–
Cc1cccc2cc(CN(CCN3CCOCC3)C(=O)Nc3ccccc3F)c(=O)[nH]c12	–	–	30	–	–	–
CN(C)S(=O)(=O)c1cccc(-c2nn(-c3ccccc3)cc2/C=C(\C#N)c2nc3ccccc3[nH]2)c1	–	–	24.3	–	–	–
COc1ccccc1NC(=O)c1ccc(NC(=O)COC(=O)C2CCCCC2)cc1	–	–	–	–	19	–
C#CCOCCOCCOCCNc1nc(N2CCN(C(=O)CCCCCCCCCCNC(=O)Cn3cc(CCCCCN)nn3)CC2)nc(N2CCN(C(=O)CCCCCCCCCCNC(=O)[C@@H](CCC(=O)O)n3cc(CCCCCN)nn3)CC2)n1	–	–	–	–	–	–
SMILES	CHRM1 antagonist	M1 ag	CHO-K1 Ca antag	CHO-K1 Ca PAM	CHO-K1 Ca ag	M1 PAM
Cc1ccc(NS(=O)(=O)c2ccc(C(=O)N3CC(C)OC(C)C3)cc2)cc1 (centres undefined)	–	39	–	–	33	–
Cc1nn(C)c(C)c1CNC(=O)c1nn2c(c1Cl)NC(c1cccs1)CC2C(F)(F)F (centres undefined)	–	–	–	–	–	–
COC(=O)C1=CN(Cc2ccccc2)C=C(C(=O)OC)C1c1ccc(OC)c(OC)c1	–	–	–	–	–	–
COC(=O)C1=C(C)N(Cc2ccccc2)C(=NCc2ccccc2)N[C@H]1c1ccccc1	–	–	–	–	16	–
Cn1c(-c2ccccc2)cnc1NCc1cccc([N+](=O)[O-])c1	36	–	–	–	–	–
COc1cccc(C(=O)C2CCCN(Cc3ccc(OC)c(Cn4cncn4)c3)C2)c1 (centres undefined)	37	–	–	–	–	–
CCN(CC)CCNC(=O)c1ccc(NC(=O)c2ccc(COc3ccccc3)cc2)cc1	53.0	–	–	–	–	–
CCCCn1c(CN2CCN(C)CC2)nc2ccccc21	31	–	–	–	–	–
N=NC(=O)c1ccccc1Nc1c(O)[nH]c2ccccc12	–	–	–	–	–	–
CSc1ccc(OC2(C)CCN(Cc3ccccc3)C2)cc1 (centres undefined)	28	–	–	–	–	–
O=C(Nc1ccccc1C(=O)NC(Cc1ccc(O)cc1)C(=O)O)c1ccccc1 (centres undefined)	–	–	–	–	–	–
CNC(=O)COC(=O)c1ccccc1Oc1ccccc1	–	–	29	–	–	–
Fc1ccc(CN2CCN(C(c3ccccc3)c3ccccc3)CC2)cc1	36	–	–	–	–	–
O=C(OC(C(=O)Nc1cccc(C(F)(F)F)c1)c1ccccc1)C1CCCCC1 (centres undefined)	–	–	–	–	–	–
Cc1cccc(/C=N/NC(=O)c2cc(C3CC3)nc3ccccc23)n1	–	–	26	–	–	–
O=C(O)c1cn(Cc2ccccc2)c2ccc(Cl)cc2c1=O	–	47.0	–	–	–	–
c1ccc(SCCc2ccncc2)cc1	101	–	–	–	–	–
CC(C)NC(=O)C1(c2ccccc2)CC1(Cl)Cl (centres undefined)	–	–	–	–	–	–
O=C(Nc1ccccc1)OC[C@@H]1C=CS(=O)(=O)N1Cc1ccc(Br)cc1	–	–	–	–	–	–
Cc1[nH]c2nc3ccccc3n2c(=O)c1CCC(C)C	–	–	–	–	–	–
O=C(NCc1ccncc1)C(=O)NC1CC1	–	–	–	–	–	–
CC(Oc1ccc([N+](=O)[O-])cc1)C(=O)NCC1CCCO1 (centres undefined)	–	–	–	–	–	–
CCc1nc2c(OCc3ccc(F)c(F)c3)cccn2c1N(C)C(=O)C1CC1	24.7	–	–	–	–	–
COCc1cc(CN2CCCC(C(=O)Nc3ccc(-c4ccco4)cc3)C2)ccc1OC (centres undefined)	–	–	–	–	–	–
